System: PPARg:RXRa (NR concentration 180 nM, RXRa partner concentration 90 nM)
Test: PBM binding z-score (relative to random genomic background probes); higher = stronger binding; sequences stand for … in GC…GCGATTGACAGCGTAGAATGAAGG
Outline: (§1)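 Ligand-free nuclear receptor dimers were bound for 1 h to custom Agilent 4×180K protein-binding microarrays. Detection used antibodies against each partner (one per run). Binding z-scores rest on regression-normalized fluorescence, with random background probes as the reference.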

| Sequence | PBM binding z-score |
| --- | --- |
| CCGACTGGGCCAAAGGTTACCATACTCAGTACGA | 10.7 |
| AGTAAAAGTTCATCTAGGTAACGTAAGATATGCT | 3.98 |
| CCTTACGGGTCACTGACAGGTTATATCATTTGGA | 4.29 |
| GCGACTGGGGCATCAGCAGCTTACCATAACTTAA | 0.465 |
| GCTGCTAGGTCAACTAATGGTCAGCTAAAGCTCG | 2.45 |
| CCTACTGGGCCACGAAGGGTCATTGATTCAGTGA | 3.11 |
| ACAGACAGGTGATGAAGGTAACTAAGGCTATCAT | 0.606 |
| TCTTGTAGATCAAGCAGGTTGAGAAAGCCTGAGT | -0.512 |
| TCTATTAGTTGATTAGGGCGACCGAAACAGCGGA | -0.0653 |
| CTACCAAGGTGAGCAAGGTCGTTGATTACTATTC | 0.312 |
| ATCGAAAGGTCGTGAGGTGGGTATACAGAAAGGC | 3.35 |
| CTCGAAAGGTCGCTTGAGGTGAGTATACGGATAA | 2.15 |
| CCTTACGGGTCAAGGCTATAGCACGGGTGGTACG | 3.91 |
| AGAATGAGGTTATTAAGATTAGGGAATTGCGGTC | 1.17 |
| TCTCGGAGGACTCGAAAGGTCAGAGCTCGACATC | 0.567 |
| ATCTCTAGGTATAGTTCAGTGAAAGATCGATAGA | 0.816 |
| CATACTAGGTCACGAAAGGTCAAAGTCGAATGAC | 9.53 |
| CCTACTGGGCCCAAGGTCATTGATTCCAATGCTC | 6.53 |
| GGAACGATGGCAAGTTGATAGCAGAGTTTGATGG | 0.339 |
| TCTTGTAGATCATAGGTTAAGAAAGCCGAAGCCT | 4.38 |

| Sequence | PBM binding z-score |
| --- | --- |
| CGTCCAAGGTCAAAGGCCAGTGAAGAGATGACGG | 6.49 |
| TCATATAGGTAAACAAGTGAAAGTCCGTAAGTTA | 1.4 |
| CCTTACGGGTCACTGACAGGTTATAACATTTGGA | 4.66 |
| ATATGTACGTTATCGGGTCATTCAGTTTGCGCAT | 1.3 |
| CCTTCTGGGCCAAGGTCATTGATCAGTCAAAGCA | 3.12 |
| TCTATTCGTTGAAGGGCAACCGACGAGTCCGTTT | 0.0836 |
| CATAGTTGGTCAGGAGGTCACACACCGGATATGA | 3.64 |
| CGTCCAAGGTCAGCAGGTCAGTGATAGCGACGTG | 4.13 |
| AACTCTAGGTAACAAGTTCAGTGAAAGAGAGGAC | 1.32 |
| CCTACTGGGCCATTCAGAGTTCATTGATCATATG | 1.04 |
| CCTACTGGTCCAAAAAGGTCATTGATGCCGATAA | 1.53 |
| AGAATGAGGTTAACATCAGGGAAACAGAATACAT | 3.36 |
| CCTACTGGGCCAAAGGTCATTAATTCCAATGCTC | 12.5 |
| TAGCCTGGGTCAGATCGGGCCAGTATACGCTATA | 0.579 |
| ACAGACAGGTGATGGAGGTAACTCAGGCTATCAT | 0.789 |
| AGAATGAGGTTATTACGATCAGGGAATTGCGGTC | 1.55 |
| TCCTGTAGATCAATAGAGGTTAAGAAAGTGCGCT | -0.0634 |
| ACAGACAGGTGATGAGGGTAACTCAGGCTATCAT | 0.8 |
| GCTGCTAGGACAACTGATGGTCAGCTAAAGCTCG | -0.0624 |
| ACTAGCAGGCCAAGTTTGGGTCACTCGAACAAAG | 0.0973 |

System: PPARg:RXRa 270nM:90nM, anti-RXR (NR concentration 270 nM, RXRa partner concentration 90 nM)
Test: as above
Outline: as §1

| Sequence | PBM binding z-score |
| --- | --- |
| CCGACTGGGCCAAAGGTTACCATACTCAGTACGA | 9.42 |
| AGTAAAAGTTCATCTAGGTAACGTAAGATATGCT | 3.88 |
| CCTTACGGGTCACTGACAGGTTATATCATTTGGA | 4.13 |
| GCGACTGGGGCATCAGCAGCTTACCATAACTTAA | 0.329 |
| GCTGCTAGGTCAACTAATGGTCAGCTAAAGCTCG | 3.11 |
| CCTACTGGGCCACGAAGGGTCATTGATTCAGTGA | 3.45 |
| ACAGACAGGTGATGAAGGTAACTAAGGCTATCAT | 0.00614 |
| TCTTGTAGATCAAGCAGGTTGAGAAAGCCTGAGT | 0.973 |
| TCTATTAGTTGATTAGGGCGACCGAAACAGCGGA | 1.73 |
| CTACCAAGGTGAGCAAGGTCGTTGATTACTATTC | 0.556 |
| ATCGAAAGGTCGTGAGGTGGGTATACAGAAAGGC | 3.96 |
| CTCGAAAGGTCGCTTGAGGTGAGTATACGGATAA | 2.92 |
| CCTTACGGGTCAAGGCTATAGCACGGGTGGTACG | 4.41 |
| AGAATGAGGTTATTAAGATTAGGGAATTGCGGTC | 1.57 |
| TCTCGGAGGACTCGAAAGGTCAGAGCTCGACATC | 2.34 |
| ATCTCTAGGTATAGTTCAGTGAAAGATCGATAGA | 1.55 |
| CATACTAGGTCACGAAAGGTCAAAGTCGAATGAC | 7.93 |
| CCTACTGGGCCCAAGGTCATTGATTCCAATGCTC | 6.93 |
| GGAACGATGGCAAGTTGATAGCAGAGTTTGATGG | -0.873 |
| TCTTGTAGATCATAGGTTAAGAAAGCCGAAGCCT | 5.93 |

| Sequence | PBM binding z-score |
| --- | --- |
| CGTCCAAGGTCAAAGGCCAGTGAAGAGATGACGG | 6.54 |
| TCATATAGGTAAACAAGTGAAAGTCCGTAAGTTA | 2.55 |
| CCTTACGGGTCACTGACAGGTTATAACATTTGGA | 4.61 |
| ATATGTACGTTATCGGGTCATTCAGTTTGCGCAT | 1.35 |
| CCTTCTGGGCCAAGGTCATTGATCAGTCAAAGCA | 4.15 |
| TCTATTCGTTGAAGGGCAACCGACGAGTCCGTTT | 2.42 |
| CATAGTTGGTCAGGAGGTCACACACCGGATATGA | 3.65 |
| CGTCCAAGGTCAGCAGGTCAGTGATAGCGACGTG | 4.45 |
| AACTCTAGGTAACAAGTTCAGTGAAAGAGAGGAC | 1.72 |
| CCTACTGGGCCATTCAGAGTTCATTGATCATATG | 1.61 |
| CCTACTGGTCCAAAAAGGTCATTGATGCCGATAA | 2.98 |
| AGAATGAGGTTAACATCAGGGAAACAGAATACAT | 3.34 |
| CCTACTGGGCCAAAGGTCATTAATTCCAATGCTC | 10.3 |
| TAGCCTGGGTCAGATCGGGCCAGTATACGCTATA | 0.64 |
| ACAGACAGGTGATGGAGGTAACTCAGGCTATCAT | -0.241 |
| AGAATGAGGTTATTACGATCAGGGAATTGCGGTC | 1.88 |
| TCCTGTAGATCAATAGAGGTTAAGAAAGTGCGCT | 1.63 |
| ACAGACAGGTGATGAGGGTAACTCAGGCTATCAT | -0.0214 |
| GCTGCTAGGACAACTGATGGTCAGCTAAAGCTCG | -0.895 |
| ACTAGCAGGCCAAGTTTGGGTCACTCGAACAAAG | 0.504 |

From the supplement of paper PMC6555819
